# Several values for one entry are separate records, joined by “and”; a condition that tells them apart may be missing. Identical values can stand only once. A number with no mark means an inactive call. Records with an inconclusive call do not appear. A call without a number means that no potency is given here. Activity calls are given as the source filed them. Calls come from the whole dose curve; as a rule, active = well fitted curve in the direction sought with a large enough effect; inconclusive = small, poorly fitted or top-dose-only effect, or another doubt; inactive = no such curve, though single readings can be large; an effect the other way counts as inactive or inconclusive.
# Key:
# [1] = qHTS Assay for Identifying Gametocytocidal Compounds (AID 743244); note: potency is the fitted concentration of half-maximal effect;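 for max response: actives lower the fluorescent signal which means gametocytes are killed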; settings: P. falciparum 3D7 stage III-V gametocytes, alamarBlue, 72 h; max response: stronger effect = lower value
# How it was run: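 Stage III–V gametocytes of P. falciparum 3D7 were seeded at 20,000 cells/well onto pre-dispensed compounds. After 72 h, 37 °C, 5% CO2, alamarBlue was added for another 24 h.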
# [2] = biological target: T1, Hexokinase-4 (Homo sapiens) + Glucokinase regulatory protein (Homo sapiens) (UniProt P35557+Q14397); test: qHTS assay for inhibitors of recombinant human GCK-GKRP interaction: Diaphorase-coupled assay (AID 743205)
# How it was run: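 Inhibitors of the GCK–GKRP complex relieve GKRP suppression of GCK, detected through a G6PDH–diaphorase cascade reducing resazurin. Human GST-GCK and FLAG-GKRP are used at 10 nM with 5 mM glucose and 0.4 mM ATP.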
# [3] = biological target: T1, Hexokinase-4 (Homo sapiens) + Glucokinase regulatory protein (Homo sapiens); test: qHTS assay for inhibitors of recombinant human GCK-GKRP interaction: ADP-Glo assay (AID 743206)
# How it was run: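 GST-GCK and FLAG-GKRP (15 nM each in the dispensed mix, with 2 uM S6P) react with 0.4 mM ATP and 5 mM glucose (final) in Hepes pH 7.6 for 60 min at room temperature. ADP is measured by ADP-Glo luminescence.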
# [4] = biological target: T1, Hexokinase-4 (Homo sapiens) + Glucokinase regulatory protein (Homo sapiens); test: qHTS assay for inhibitors of recombinant human GCK-GKRP interaction: HTRF assay (AID 743207)
# How it was run: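 Steps: dispense GCK–GKRP complex (5 nM each, GST- and FLAG-tagged) with 2 uM S6P; pin in compounds; add XL665/Eu-cryptate-labelled antibodies; incubate 60 min at room temperature; read time-resolved FRET at 665 and 615 nm.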
# [5] = qHTS assay for cell viability of HEK293 cells (AID 743288); settings: ATP luminescence (CellTiter-Glo), 18 h, stronger effect = lower value; note: nearly all actives have a fitted effect of over 50% in size
# How it was run: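 The Tox21 protocol used parental HEK293 cells treated for 18 h at 37 C with compounds delivered by pintool; ATP-coupled luminescence after 30 min at room temperature gave viability.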
# [6] = qHTS assay for cell viability of the p53RE-bla HCT-116 cell line (AID 743292); note: nearly all actives have a fitted effect of over 55% in size
# How it was run: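 ATP-based luminescence, 16 h compound exposure at 37 C, p53RE-bla HCT-116 cells at 4,000/well.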
# T1 sequence (P35557 whole entry, looked up): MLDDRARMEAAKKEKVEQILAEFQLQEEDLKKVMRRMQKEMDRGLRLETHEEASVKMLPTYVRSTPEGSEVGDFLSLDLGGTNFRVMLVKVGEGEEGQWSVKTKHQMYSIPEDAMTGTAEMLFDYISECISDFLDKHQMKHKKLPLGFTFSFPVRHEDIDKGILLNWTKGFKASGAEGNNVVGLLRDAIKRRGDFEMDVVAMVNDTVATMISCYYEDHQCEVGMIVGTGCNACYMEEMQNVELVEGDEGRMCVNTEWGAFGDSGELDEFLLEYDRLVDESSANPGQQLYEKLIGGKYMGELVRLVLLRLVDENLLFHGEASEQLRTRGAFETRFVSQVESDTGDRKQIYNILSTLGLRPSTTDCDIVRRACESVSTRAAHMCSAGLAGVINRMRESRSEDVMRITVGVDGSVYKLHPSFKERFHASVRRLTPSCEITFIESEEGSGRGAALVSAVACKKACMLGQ
# T1 sequence (Q14397 whole entry, looked up): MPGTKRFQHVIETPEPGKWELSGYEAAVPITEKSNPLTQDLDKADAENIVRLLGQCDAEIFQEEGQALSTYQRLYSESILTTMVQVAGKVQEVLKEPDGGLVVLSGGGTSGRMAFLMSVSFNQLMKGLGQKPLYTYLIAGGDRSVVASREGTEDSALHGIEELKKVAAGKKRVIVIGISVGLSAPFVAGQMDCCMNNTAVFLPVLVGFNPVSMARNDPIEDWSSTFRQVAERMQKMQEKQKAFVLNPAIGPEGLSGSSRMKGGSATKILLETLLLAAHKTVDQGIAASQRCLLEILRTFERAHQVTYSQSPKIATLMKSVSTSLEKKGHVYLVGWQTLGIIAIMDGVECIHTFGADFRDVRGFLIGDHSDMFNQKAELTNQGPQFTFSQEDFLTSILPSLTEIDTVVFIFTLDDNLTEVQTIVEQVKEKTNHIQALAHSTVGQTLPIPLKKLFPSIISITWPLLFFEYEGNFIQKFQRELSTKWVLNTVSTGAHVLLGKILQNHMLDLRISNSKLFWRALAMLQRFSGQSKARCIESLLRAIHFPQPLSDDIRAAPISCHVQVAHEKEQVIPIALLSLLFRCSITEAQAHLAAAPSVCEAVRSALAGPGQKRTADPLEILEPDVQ
compound,measurement,setting,value
CN1CCC(=C2c3ccccc3Sc3ccccc32)CC1,Potency,[1],15.8 µM (active)
C[N+]1(CCCCC[N+]2(C)CCCC2)CCCC1,outcome,[2],inactive
same,outcome,[3],inactive
same,outcome,[4],inactive
same,max response,[1],12.3% and 19.3%
CCCC1O[C@@H]2C[C@H]3[C@@H]4CCC5=CC(=O)C=C[C@]5(C)[C@H]4[C@@H](O)C[C@]3(C)[C@]2(C(=O)CO)O1 (some centres not stated),outcome,[2],inactive
same,outcome,[3],inactive
same,outcome,[4],inactive
same,max response,[1],-5.95% and 18.2%
CCOC(=O)[C@H](CCc1ccccc1)N[C@@H](C)C(=O)N1Cc2ccccc2C[C@H]1C(=O)O,max response,[1],4.65%
Nc1cc(Cl)c(NC2=NCCN2)c(Cl)c1,outcome,[2],inactive
same,outcome,[3],inactive
same,outcome,[4],inactive
same,max response,[1],-0.108% and 36.5%
N[C@@H](Cc1cnc[nH]1)C(=O)O,outcome,[2],inactive
same,outcome,[3],inactive
same,outcome,[4],inactive
same,max response,[1],4.12% and 12.1%
COc1ccc(/C=C/C(=O)c2ccc(OC)cc2OC)cc1,max response,[1],-14.8%
Oc1ccc(O)cc1,outcome,[2],inactive
same,outcome,[3],inactive
same,outcome,[4],inactive
same,max response,[5],-28.2%
CCC(NC(C)C)C(O)c1ccc(O)c(O)c1 (configuration not stated),outcome,[2],inactive
same,outcome,[3],inactive
same,outcome,[4],inactive
same,max response,[1],-4.31%
NC(=NCCCCCCN=C(N)/N=C(\N)Nc1ccc(Cl)cc1)/N=C(\N)Nc1ccc(Cl)cc1,Potency,[1],7.08 µM (active)
same,max response,[5],-23.7% and -11.7% and -27.9%
Nc1ccc(C(=O)O)cc1,max response,[1],-1.31%
same,max response,[5],7.36%
same,outcome,[6],inactive

# From PubChem BioAssay (NCATS)
